In the library only some 8% were active in any assay of this set; here they are far more common.
KB-V1 cytotox – KB-V1 MDR subline cytotoxicity. KB-V1 MDR cells viability, CellTiter-Glo, 72 h. Potency, µM (series often up to 46.1 µM), actives largely listed as cytotoxic. 400,000 compounds, 3.4% hits. AID 1347076; also: % is scaled to controls: 0 for no effect and ±100 for the full control effect; nearly all actives have a fitted effect of over 60% in size
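Luminescent ATP read-out (CellTiter-Glo, 10 min) measures survival of drug-selected KB-V1 MDR cells after 72 h, 37 degrees C compound exposure. Medium: phenol-red-free DMEM, 10% FBS. Values from fitted concentration-response curves.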
KB-3-1 tox – KB-3-1 parental cell cytotoxicity | Potency, µM (titrated, usually from 46.1 µM), hits mostly cytotoxic | 400,000 compounds, 1.4% hits | KB-3-1 viability, CellTiter-Glo ATP luminescence, 72 h; also: % is scaled to controls: 0 for no effect and ±100 for the full control effect; nearly all actives have a fitted effect of over 60% in size
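KB-3-1 cells, DMEM (no phenol red) + 10% FBS; compound by pin transfer, 72 h, 37 °C. Readout: CellTiter-Glo luminescence after 10 min. Data normalized, curve-fitted.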
SW480 rereplic – induces DNA re-replication in SW480 colon adenocarcinoma cells; SW480 DNA re-replication, Hoechst DNA content imaging, 48 h; Potency, µM (top dose mostly 46.1 µM), for inactives: top-dose re-replication activation, actives largely listed as activators; 340,000 compounds, 1.8% hits; also: % of control where 0% means no effect; nearly all actives have a fitted effect of over 55% in size
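Readout is total intensity of Hoechst-stained nuclei, excited at 405 nm and collected at 500-530 nm. Compound treatment lasted 48 hr at 37 C in 5% CO2 before staining.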
HT1080 IDH1KD tx – HT-1080 IDH1 knockdown cell toxicity (counter line). HT-1080 IDH1 knockdown viability, ATP luminescence, 48 h. Potency, µM (doses to about 46.1 µM), for the others: at the top dose activity, negative = toxicity, hits mostly cytotoxic. 360,000 compounds, 2% hits. AID 686971;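 also: 0% = DMSO wells and -100% = cell-free medium wells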
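After a 2 h attachment period, IDH1KD HT-1080 cells took pin-transferred compound for 48 h at 37 °C; ATP-based luminescence after 10 min room-temperature reagent incubation reported viability.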
HT1080-NT tox – kills 2HG-producing HT-1080-NT fibrosarcoma cells; HT-1080-NT fibrosarcoma viability, CellTiter-Glo ATP luminescence, 48 h; Potency, µM (highest dose often 46.1 µM), inactives show top-dose activity, negative = less viability, most hits filed as cytotoxic; 360,000 compounds, 1.6% hits; AID 686970;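 also: NT is the 2HG producing partner of a matched IDH1 knockdown line; 0% = DMSO-treated cells and -100% = media-only wells without cells; nearly all actives have a fitted effect of over 55% in size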
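Viability of the 2HG-overproducing fibrosarcoma line after 48 hours of compound exposure at 37 degrees C was determined by luminescence with CellTiter-Glo, and concentration-effect curves were then fitted and categorized.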
MCF10A rerep – induces DNA re-replication in MCF 10a normal breast cells | MCF 10A DNA re-replication, Hoechst nuclear intensity, 48 h | 350,000 compounds, 2.9% hits | Potency, µM (top dose mostly 46.1 µM), for the others: top-dose activity, positive = re-replication, hits mostly activators; also: % of control where 0% means no effect; nearly all actives have a fitted effect of over 50% in size
* = called active by the depositor; i = inactive; ? = inconclusive; / = not tested or not shown; ! = not active in a repeat; [ ] = remark or other dose. Calls follow the shape of the dose curve; as a rule, active = well fitted curve in the direction sought with a large enough effect; inconclusive = small, poorly fitted or top-dose-only effect, or another doubt; inactive = no such curve, though single readings can be large; an effect the other way counts as inactive or inconclusive. Potency is read from the fitted curve at half-maximal effect.

SMILES | KB-V1 cytotox | KB-3-1 tox | SW480 rereplic | HT1080 IDH1KD tx | HT1080-NT tox | MCF10A rerep
CC(C)C[C@H]1CNC(=S)N1CC1CCN(CC2CCC(C(C)(C)C)CC2)CC1 (stereo partly specified) | i | i | 2% | 0% | 0% | ?
CN(C)C(=O)Oc1ccc(-c2cn3cc(Cl)ccc3n2)cc1 | 4.1µM* | i | 1% | -11% | -2% | 1%
O=C(Nc1ccc(OC(F)(F)F)cc1)c1cccn(Cc2ccccc2Cl)c1=O | i | i | / | / | / | /
OC12ONC(c3ccccn3)C1N1CCC2CC1 (stereo unspecified) | i | i | 16µM* | -13% | 1% | 7.3µM*
CCOC(=O)C1C(=O)NC2(C)CC1c1cc(OC)ccc1O2 (stereo unspecified) | i | i | 8% | 22% | 0% | ?
Cc1ccc(-n2c(=O)[nH]c3ccc(Br)cc3c2=O)cc1 | ? | i | / | / | / | /
COc1ccc(-n2cc(-c3ccccc3)c3c(N4CCN(CCO)CC4)ncnc32)cc1 | i | i | ? | ? | 16µM* | -13%
COc1cc(C(=O)N/N=C/C23CC[C@@H](O)CC2(O)CC[C@@H]2[C@@H]3CCC3(C)C(C4=CC(=O)OC4)CCC23O)ccc1O (stereo partly specified) | i | i | -12% | 23µM* | -27% | ?
CCCCOc1nc2ccccc2c(=O)n1-c1ccccc1 | 16µM* | i | 1% | 9% | 13% | ?
Cn1c(=O)oc2cc(S(=O)(=O)N3CCC(C(=O)N4CCN(c5ccc(F)cc5)CC4)CC3)ccc21 | i | ? | ? | 0% | 0% | ?
COc1ccc(/C=C/C=C2C(=O)NC(=S)NC2=O)cc1 | ? | ? | 16µM* | -4% | 2% | 5.8µM*
Cc1cc(NC(=O)c2cccn(Cc3cccc([N+](=O)[O-])c3)c2=O)no1 | i | i | / | / | / | /
O=C1Nc2ccc(Cl)cc2C(c2ccccc2Cl)=NC1O (stereo unspecified) | / | / | 5% | / | / | 5%
CCn1nc(-c2cccs2)nc2c(=O)n(C)c(=O)nc1-2 | ? | ? | ? | 2.6µM* | 3.3µM* | 0.73µM*
COc1ccc(-c2nc3ccccc3c(=O)n2-c2cccnc2)cc1 | 13µM* | i | -9% | 10% | 6% | 8%
COc1ccc(Cn2c(O)c(/C=N/NC(=O)c3ccccc3O)c(=O)[nH]c2=O)cc1 | i | ? | -3% | ? | ? | 4.6µM*
CCCCCCCSc1cc(OC)c(CCNC)cc1OC | 18µM* | ? | ? | -11%[9.24 µM] | 23µM* | ?
C=CCN1C(=O)C2(C(C(=O)OC)=C(N)Oc3c2c(=O)oc2ccccc32)c2ccccc21 (stereo unspecified) | i | ? | / | / | / | /
CN(C)C(=O)Oc1cccc(-c2cn3cc(Cl)ccc3n2)c1 | 13µM* | i | 11% | -1% | 8% | 25%
COc1cc(NC(=O)c2cccc3c(-c4cccnc4)coc23)cc(OC)c1OC | 7.3µM* | ? | / | -14% | ? | /
O=C(CN1C(=O)C(=O)N(C2CCCC2)C1=O)Nc1cc(Cl)ccc1[N+](=O)[O-] | / | / | -3% | -3% | -2% | ?
CCOC(=O)[C@]12Cc3cc(OC)ccc3[C@H]1N(C1CCCCC1)C(=O)c1cc(OC)ccc12 | ? | 16µM* | / | 18µM* | 23µM* | /
Cc1ccccc1-c1nc(CS(=O)CC(=O)N2CCC3(CC2)OCCO3)c(C)o1 (stereo unspecified) | 13µM* | i | -1% | 16% | 1% | -2%
C(=NN1CCCCCC1)c1c[nH]c2ccccc12 | i | i | 1% | 15% | 10% | 29%
CC(C)CCn1c(N)c(C(=O)OCC2CCCO2)c2nc3ccccc3nc21 (stereo unspecified) | ? | i | 17% | 21µM* | ? | ?
SMILES | KB-V1 cytotox | KB-3-1 tox | SW480 rereplic | HT1080 IDH1KD tx | HT1080-NT tox | MCF10A rerep
CC(C)NCC(O)c1ccccc1Cl (stereo unspecified) | / | / | 2% | / | / | 11%
COc1cccc(-n2c(/C=C/c3ccc(O)c(O)c3)nc3ccccc3c2=O)c1 | ? | i | 10µM* | -30% | -17% | 18µM*
CC12CCC(=O)C=C1CC(N1CC1)C1C2CCC2(C)C(O)CCC12 (stereo unspecified) | ? | ? | ? | 2% | 10% | 26%
O=c1c2ccccc2nc(/C=C/c2ccc(O)cc2)n1-c1ccc(O)cc1 | i | i | 21% | -7% | -10% | 23µM*
O=C(c1c[nH]cc1-c1ccccc1)c1cccc2ccccc12 | i | i | 22% | 15µM* | 23µM* | 17%
O=C(Cc1cc(=O)oc2cc(O)ccc12)NN=Cc1ccc(N(CCCl)CCCl)cc1 | i | i | ? | -29% | -29% | ?
C[C@H]1CCC/C=C/[C@@H]2C[C@H](O)C[C@H]2[C@H](O)/C=C/C(=O)O1 | 0.58µM* | 0.065µM* | ? | 0.0065µM* | 0.41µM* | 0.65µM*!
COc1ccccc1CNc1nc(NCc2ccccc2SC)c2sccc2n1 | ? | ? | / | 18µM* | ? | /
COc1cc([C@@H]2c3cc4c(cc3[C@H](O)[C@H]3COC(=O)[C@H]23)OCO4)cc(OC)c1OC | 0.26µM* | 0.1µM*! | 0.023µM* | 0.0065µM* | ? | 0.021µM*
O=C(NN=Cc1ccc(N(CCCl)CCCl)cc1Cl)c1cccnc1 | i | i | ? | -16% | -11% | 18%
CCOc1ccccc1-n1c(O)c(C=Nc2ccc(N(CC)CC)cc2)c(=O)[nH]c1=O | ? | 16µM* | ? | ? | ? | ?
CCC1(c2ccccc2)C(=O)NC(=O)N(C(=O)c2ccccc2)C1=O (stereo unspecified) | / | / | 0% | / | / | -2%
CCc1ccc(N2C(=O)NC(=O)/C(=C/c3cccn3CCOc3ccc(C)cc3)C2=O)cc1 | i | i | ? | 16% | 20% | 21µM*
CCCCn1c(N)c(C(=O)OCCOC)c2nc3ccccc3nc21 | ? | i | ? | 16% | 14% | ?
Cc1ccc(-n2c(O)c(/C=C/C=Nc3ccccc3)c(=O)[nH]c2=O)cc1 | i | i | -57% | -2% | 1% | -49%
C[C@]12CCC(=O)C[C@@H]1CC[C@@H]1[C@@H]2CC[C@]2(C)[C@@H](O)CC[C@@H]12 | 16µM* | i | -33% | 8% | ? | -36%
CCC(=Nc1ccc(OC)cc1OC)c1c(O)n(C)c(=O)n(C)c1=O | ? | ? | -5%[9.22 µM] | ? | -18% | -20%
CN(C)c1ccc(C(=O)N/N=C/C23CC[C@@H](O)CC2(O)CC[C@@H]2[C@@H]3CCC3(C)C(C4=CC(=O)OC4)CCC23O)cc1 (stereo partly specified) | ? | 6.5µM* | 11% | 10µM* | ? | ?

Assay outcomes from PubChem.
